Test results as given in PubChem BioAssay AID588726 (The Scripps Research Institute Molecular Screening Center, 2011).
The campaign covered roughly 360,000 compounds. About 8,200 (2.3%) were called active. Many of the other results were omitted from the sample, so actives are more common in it than they were. Unmarked numbers belong to inactive results. Rule as the data show it: active = inhibition above about 27%; inactive = the rest.

Each molecule was assayed against Fructose-bisphosphate aldolase (Mycobacterium tuberculosis (strain ATCC 25618 / H37Rv)) (UniProt P9WQA3) (assay: M. tuberculosis aldolase activity blockers – biochemical, fluorescence, strain H37Rv, primary screen (AID 588726;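 also: 0% = vehicle and 100% = reference inhibitor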)). Conditions: purified M. tuberculosis FBA, fluorescence read-out, at 1 µM, active compounds read high.
Fructose-bisphosphate aldolase (Mycobacterium tuberculosis (strain ATCC 25618 / H37Rv)), sequence (P9WQA3 whole entry, looked up): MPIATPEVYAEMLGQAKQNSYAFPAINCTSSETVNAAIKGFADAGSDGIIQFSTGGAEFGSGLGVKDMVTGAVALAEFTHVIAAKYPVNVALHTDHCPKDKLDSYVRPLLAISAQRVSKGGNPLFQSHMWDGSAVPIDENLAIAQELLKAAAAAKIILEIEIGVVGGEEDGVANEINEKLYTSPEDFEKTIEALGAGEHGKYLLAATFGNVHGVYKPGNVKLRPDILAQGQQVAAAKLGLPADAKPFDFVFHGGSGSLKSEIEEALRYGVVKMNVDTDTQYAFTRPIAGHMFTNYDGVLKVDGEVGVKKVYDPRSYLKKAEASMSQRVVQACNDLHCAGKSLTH

Point of comparison: `COc1ccccc1NC(=O)N(O)C1(C#N)CCCCC1`, inhibition 1.6%. Against it:
- CC(=O)N1CCN(S(=O)(=O)c2c(F)cc(F)c(Cl)c2F)CC1 — lower, -0.88%
- Cc1oc(-c2ccccc2F)nc1CS(=O)(=O)CC(=O)NCCCN(C)C1CCCCC1 — lower, -2.64%
- CC(C)c1cc(C(=O)N(C)C2CCCN(Cc3ccccc3F)C2)n(C)n1 (centres undefined) — higher, 2.62%
- CC(CO)NCC12CC3CC(CC(C3)C1)C2 (centres undefined) — lower, -1.08%
- Cc1ccc(-n2c(SCC(=O)N3CCC(C(=O)O)CC3)nc3ccccc3c2=O)cc1C — lower, -6.87%
- Cc1ccc(Cn2c(=N)c(S(=O)(=O)c3ccc(C)cc3)cc3c(=O)n4ccccc4nc32)cc1 — higher, 3.69%
- CCOC(=O)C1CN(S(=O)(=O)c2ccc(OC)cc2)c2cc(Cl)ccc2O1 (centres undefined) — higher, 2.59%
- CC[C@]12c3[nH]c4cc(CCC(=O)N(C)C)ccc4c3CCN1C(=O)[C@@H](CC(=O)NCC13CC4CC(CC(C4)C1)C3)C[C@@H]2C(=O)N1CCN(C(=O)C2CC2)CC1 — lower, 0.95%
- CC1=CC=CC2=N/C(=N\S(=O)(=O)c3ccc(F)cc3F)c3ccccc3CN12 — lower, 1.29%
- Cc1c(C(=O)CN2CCOCC2)[nH]c2ccccc12 — lower, -0.51%
- CCN(CC)C(=O)Oc1ccc(NC(=O)N2CCOCC2)cc1 — lower, -0.07%
- Cc1cc(NC(=O)CCN2CCN(Cc3ccccc3)CC2)ccc1Br — lower, 0.67%
- COc1cc2[nH]c(=O)n(CCC(=O)NC3CCN(Cc4ccccc4)CC3)c(=O)c2cc1OC — higher, 5.35%
- OCC(O)CN(c1ccccc1)c1ccccc1 (centres undefined) — higher, 5.53%
- CC(C)N(C(=O)Cn1cc(S(=O)(=O)CC(=O)N2CCOCC2)c2ccccc21)C(C)C — lower, -1.92%
- Cc1ccc(Br)c(NS(=O)(=O)c2cccc(C(=O)N3CCNC(=O)C3)c2)c1 — lower, -3.11%
- CC(=O)NC(Cc1ccc(F)c(F)c1)C(=O)NC1CCN(C(=O)c2ccc(C)cc2)CC1 (centres undefined) — lower, -2.53%
- CC(NC(=O)COc1ccccc1)C(=O)NC1=NCCS1 (centres undefined) — higher, 2.42%
- CC(C)(C)CN1CCNC(=O)C1CC(=O)NC1Cc2ccccc2C1 (centres undefined) — higher, 1.64%
- COc1ccc(-c2nc(N)sc2C2(O)C(=O)Nc3c(Br)cc(F)cc32)cc1OC (centres undefined) — higher, 5.75%
- O=C(CSc1nc(-c2ccccc2)cs1)Nc1cccc([N+](=O)[O-])c1 — lower, 0.01%
- O=[N+]([O-])c1cnc2ccc3ccccc3c2c1 — lower, 1.36%
- CC(=O)C1=C(O)C(=O)N(c2ccc(S(N)(=O)=O)cc2)C1c1ccccc1F (centres undefined) — higher, 12.8%
- CCCN(CCC)CC(O)COc1ccccc1C(=O)Nc1ccccc1 (centres undefined) — lower, 0.32%
- COc1ccc2sc(-c3ccccc3OC)c(-c3ccc(OCCN4CCCC4)cc3)c2c1 — lower, 0.37%
- COc1ccc2c(c1)c(=Cc1ccc(N(C)C)cc1)c1cc(-c3ccccc3)[n+](C)n12 — lower, -16.1%
- COc1cccc(-c2sc3ccc(OC)cc3c2-c2ccc(OCCN3CCCCC3)cc2)c1 — lower, 0.81%
- CC1CC(NC(=O)/C(C#N)=C/c2ccc[nH]2)CC(C)(C)C1 (centres undefined) — lower, -0.18%
- CN(Cc1ccccc1)CC(O)COc1ccc(CNCc2cc3ccccc3s2)cc1 (centres undefined) — lower, 0.16%
- Cc1ccc2c(NC(=O)C3CC3)cccc2n1 — higher, 3.11%
- Cc1cc(=O)n2nc(N3CCC(C(=O)Nc4c(F)c(F)c(F)c(F)c4F)CC3)sc2n1 — lower, -1.25%
- CCCCCC1CC(COc2ccccc2)OC1=O (centres undefined) — lower, -2.11%
- O=c1c2cc([N+](=O)[O-])ccc2nc2n1CCC2 — higher, 3.1%
- O=C(NC1CCCC1)C(c1ccccn1)N(C(=O)c1csnn1)C1CCCC1 (centres undefined) — higher, 2.16%
- COc1ccc(-c2oc3ncn(Cc4ccco4)c(=N)c3c2-c2ccc(OC)cc2)cc1 — higher, 7.98%
- COCCNc1ncnc2c1ncn2[C@H]1CN(Cc2ccc(OC)cc2)C[C@@H](CO)O1 — lower, 1.53%
- Cc1cccc(N2CC(C(=O)Nc3ccccc3N3CCCC3)CC2=O)c1C (centres undefined) — higher, 3.07%
- Cc1ccccc1/[N+]([O-])=C/c1ccncc1 — lower, 0.03%
- COc1cccc(C2CC(c3ccccc3)=NN2S(=O)(=O)c2ccccc2)c1OC (centres undefined) — lower, 0.19%
- Cc1ccc(C2CC(c3cccc(NS(C)(=O)=O)c3)=NN2S(C)(=O)=O)cc1 (centres undefined) — lower, -2.56%
- CS(=O)(=O)Nc1cccc(C2=NN(C(=O)c3cccc(F)c3)C(c3cccs3)C2)c1 (centres undefined) — higher, 5.49%
- CCS(=O)(=O)Nc1ccc(C2=NN(S(=O)(=O)c3ccc(F)cc3)C(c3ccco3)C2)cc1 (centres undefined) — lower, -0.61%
- CCOC(=O)CNc1nc2ccccc2n2c(C)nnc12 — lower, -1.1%
- O=C1CCc2cc(S(=O)(=O)Nc3ccc(C(F)(F)F)cc3)cc3c2N1CC3 — higher, 6.49%
- Cc1cc(C(=O)CC#N)c(C)n1-c1c(C)n(C)n(-c2ccccc2)c1=O — higher, 2.39%
- CCOC(=O)CNC(=O)CN1C(=O)CCSc2ccccc21 — lower, 0.13%
- O=C(COc1ccccc1Cl)Nn1cnnc1 — lower, 0.49%
- COc1ccc(CCNc2ncnc3c2nnn3Cc2ccccc2)cc1 — lower, 0.68%
- Cc1cc(C(=O)COc2ccc(Br)cc2F)c(C)n1C1CC1 — lower, 0.29%
- CC1C2Cn3c(nc4ccccc43)C1N(C)O2 (centres undefined) — lower, -1.64%
- CN1C(C(=O)NCc2ccco2)CC2Cn3c(nc4ccccc43)C21 (centres undefined) — higher, 2.79%
- CSCCNC(=O)c1ccc2nc(Cc3ccccc3F)oc2c1 — higher, 3.27%
- CC(C)=CCN1CCN(Cc2ccc(Oc3ncccn3)cc2)CC1CCO (centres undefined) — lower, 0.18%
- CN(C)c1ccnc(Nc2ccc(F)cc2)c1C#N — lower, -3.67%
- CN(C)c1nc(-c2cccnc2)nc(-c2ccc(Cl)cc2)c1C#N — lower, -3.84%
- COc1cccc(CN2CCC(C(=O)NC(c3ccc4c(c3)OCO4)c3ccccn3)CC2)c1 (centres undefined) — lower, 0.6%
- O=C(CCS(=O)(=O)c1ccccc1Cl)Nc1ccc(S(=O)(=O)Nc2ncccn2)cc1 — lower, -1.51%
- O=C(NCCCN1CCCC1=O)C(=O)NCC1OCCN1S(=O)(=O)c1ccc(Br)cc1 (centres undefined) — higher, 6.34%
- Cc1ccccc1N1CC(c2nc3ccccc3[nH]2)CC1=O (centres undefined) — lower, 0.05%
- CCOC(=O)CNC(=O)CSc1ncccc1-c1nc2ccccc2[nH]1 — higher, 8.03%
- CCSc1nc(=S)n(CC)c(C)c1C(C)=O — lower, -0.42%
- O=C(CN1CCOc2ccccc21)N1CCC(Cc2ccccc2)CC1 — higher, 6.13%
- CCC(C)N(C(=O)COC(=O)c1nc(Cl)ccc1Cl)C1CCS(=O)(=O)C1 (centres undefined) — lower, 0.03%
- CCC(C)N(C(=O)Cn1nc(C)c([N+](=O)[O-])c1C)C1CCS(=O)(=O)C1 (centres undefined) — lower, 1.23%
- CCOC(=O)c1nn(-c2ccccc2F)c2nc(Nc3ccccc3)cc(=O)n12 — lower, -2.45%
- CCOc1ccccc1N(CC(=O)NC1CCCCC1)C(=O)CCCC(=O)Nc1ccccn1 — lower, -0.58%
- COc1ccccc1N(C)S(=O)(=O)c1ccc(C(=O)NC2CCCCCC2)cc1 — higher, 2.13%
- Cc1ccccc1CCN(CC(=O)NC1CCCCC1)C(=O)c1csnn1 — lower, -2.02%
- Cc1ccc(N(CC(=O)NC2CCCCC2)C(=O)CCCC(=O)Nc2ccccn2)c(C)c1 — higher, 3.51%
- CC1=C(C(=O)N2CCOCC2)CC(CC(=O)NCc2cccs2)C(=O)N1CCCN1CCCC1=O (centres undefined) — higher, 2.87%
- Cc1ccc2c(cnn2C(=O)CCC(=O)NC2CCCC2)c1 — higher, 2.86%
- Cc1ccc(C(C(=O)NC2CCCCC2)N(C(=O)c2csnn2)C2CC2)o1 (centres undefined) — higher, 1.93%

In the case of `CN(CCNC(=O)c1cc2c(-c3ccccc3F)nn(C)c2s1)C1CCCCC1`, the inhibition is reported as 73.3% (active).
`Cc1ccc(-n2c(=O)c(C#N)cc3c(=O)n4ccccc4nc32)cc1C` was tested, and the inhibition was 67% (active).
In the case of `CCOC(=O)c1[nH]c2ccc(OC)cc2c1NC(=O)CCN1CCN(Cc2ccccc2)CC1`, the inhibition is reported as 49.8% (active).
For `CCOC(=O)c1[nH]c2ccc(OC)cc2c1NC(=O)N1CCOCC1`, the inhibition was 28.4% (active).
For `O=[N+]([O-])c1cccc(Nc2c3ccccc3nc3ccccc23)c1`, the inhibition was 122% (active).
`COc1ccc2sc(-c3ccc(N(C)C)cc3)c(-c3ccc4cc[nH]c4c3)c2c1` was tested, and the inhibition was 41% (active).
`Cc1cc(C)c2c(NC(=O)C3CC3)nn(C)c2n1` was tested, and the inhibition was 46.1% (active).
With `COc1ccc(-c2oc3ncnc(NCCCO)c3c2-c2ccc(OC)cc2)cc1` the inhibition was 58.3% (active).
For `CCS(=O)(=O)Nc1ccc(C2=NN(C(C)=O)C(c3cccs3)C2)cc1` (centres undefined), the inhibition was 591% [above what the read-out allows, likely interference] (active).
In the case of `CS(=O)(=O)Nc1ccc(C2=NN(S(C)(=O)=O)C(c3cccs3)C2)cc1` (centres undefined), the inhibition is reported as 73.8% (active).
With `CNc1nccc(-c2ccc(Cl)cc2)c1C#N` the inhibition was 30.5% (active).
For `Cc1ccc(-c2nc3ccccc3[nH]2)cc1N`, the inhibition was 176% (active).
`CCC(C)N(C(=O)COC(=O)C1C(C(=O)OC)=C(C)NC(C)=C1C(=O)OC)C1CCS(=O)(=O)C1` (centres undefined) was tested, and the inhibition was 74.9% (active).
In the case of `Cc1cc2cc3n(c2nn1)N=C(Cl)CC3`, the inhibition is reported as 83.2% (active).
With `CC1=CC=CN2C1=NC(=O)CC2(C)C(=O)N(CC(=O)NC1CCCC1)c1ccccc1C` (centres undefined) the inhibition was 164% (active).
In the case of `COc1ccccc1N(CC(=O)NC1CCCC1)C(=O)C1(C)CC(=O)N=C2C=CC(C)=CN21` (centres undefined), the inhibition is reported as 123% (active).
